PubChem BioAssay AID1159580 (chemical genetic matrix, 2015)
Among all 5,500 compounds or so, about 2,000 (36%) were called active. About 18% were inconclusive and are not listed. Cut-off read from the data, not from the text of the source: active = normalized growth mostly below about 0.91 (no sharp cut-off); inconclusive = no clear call, values can overlap the other calls; inactive = mostly above about 0.92. This is one part of the list.

Experiment: chemical genetic growth profiling, strain panel (AID 1159580);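 note: tested at 20 µM; growth read once vehicle control cultures reached saturation at 30 °C; 1 = growth at the plate median or of vehicle wells; lower values mean less growth of the strain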
Details: growth OD
[1] = S. cerevisiae deletion strains, locus YAL040C, strain CLN3, hits give low values
[2] = S. cerevisiae deletion strains, locus YCL061C, strain MRC1 (second series), hits give low values
[3] = S. cerevisiae deletion strains, locus YDR363W, strain ESC2, hits give low values
[4] = S. cerevisiae deletion strains, locus YER002W, strain NOP16, hits give low values
[5] = S. cerevisiae deletion strains, locus YJR075W, strain HOC1, hits give low values
[6] = S. cerevisiae deletion strains, locus YMR263W, strain SAP30, hits give low values
[7] = S. cerevisiae deletion strains, locus YMR307W, strain GAS1, hits give low values
[8] = S. cerevisiae deletion strains, locus YNL175C, strain NOP13, hits give low values
[9] = S. cerevisiae deletion strains, locus YNL197C, strain WHI3, hits give low values
[10] = S. cerevisiae deletion strains, locus YNL224C, strain SQS1, hits give low values
[11] = S. cerevisiae deletion strains, locus YNL322C, strain KRE1, hits give low values
[12] = S. cerevisiae deletion strains, locus YOR083W, strain WHI5 (second series), hits give low values
[13] = S. cerevisiae deletion strains, locus YPL055C, strain LGE1, hits give low values
[14] = S. cerevisiae deletion strains, locus YPL241C, strain CIN2, hits give low values
[15] = S. cerevisiae deletion strains, locus YAL013W, strain DEP1, hits give low values
[16] = S. cerevisiae deletion strains, locus YGR078C, strain PAC10, hits give low values
[17] = S. cerevisiae deletion strains, locus YNL153C, strain GIM3, hits give low values
[18] = S. cerevisiae deletion strains, locus YDL101C, strain DUN1, hits give low values
[19] = S. cerevisiae deletion strains, locus YHR030C, strain SLT2, hits give low values
[20] = S. cerevisiae deletion strains, locus YAR019C, strain CDC15, hits give low values
[21] = S. cerevisiae deletion strains, locus YBL105C, strain PKC1, hits give low values
[22] = S. cerevisiae deletion strains, locus YBR135W, strain CKS1, hits give low values
[23] = S. cerevisiae deletion strains, locus YBR136W, strain MEC1, hits give low values
[24] = S. cerevisiae deletion strains, locus YBR160W, strain CDC28, hits give low values
[25] = S. cerevisiae deletion strains, locus YDL017W, strain CDC7, hits give low values
[26] = S. cerevisiae deletion strains, locus YDL028C, strain MPS1, hits give low values
[27] = S. cerevisiae deletion strains, locus YDL108W, strain KIN28, hits give low values
[28] = S. cerevisiae deletion strains, locus YDL132W, strain cdc53, hits give low values
[29] = S. cerevisiae deletion strains, locus YDL214C, strain PRR2, hits give low values
[30] = S. cerevisiae deletion strains, locus YDR052C, strain DBF4, hits give low values
[31] = S. cerevisiae deletion strains, locus YDR054C, strain cdc34, hits give low values
[32] = S. cerevisiae deletion strains, locus YDR226W, strain ADK1, hits give low values
[33] = S. cerevisiae deletion strains, locus YDR477W, strain SNF1, hits give low values
[34] = S. cerevisiae deletion strains, locus YER123W, strain YCK3, hits give low values
[35] = S. cerevisiae deletion strains, locus YER133W, strain GLC7, hits give low values
[36] = S. cerevisiae deletion strains, locus YFL009W, strain cdc4, hits give low values
[37] = S. cerevisiae deletion strains, locus YFL029C, strain CAK1, hits give low values
[38] = S. cerevisiae deletion strains, locus YFR003C, strain YPI1, hits give low values
[39] = S. cerevisiae deletion strains, locus YFR019W, strain FAB1, hits give low values
[40] = S. cerevisiae deletion strains, locus YFR028C, strain CDC14, hits give low values
[41] = S. cerevisiae deletion strains, locus YGR040W, strain KSS1, hits give low values
[42] = S. cerevisiae deletion strains, locus YGR052W, strain FMP48, hits give low values
[43] = S. cerevisiae deletion strains, locus YGR092W, strain DBF2, hits give low values
[44] = S. cerevisiae deletion strains, locus YHR079C, strain IRE1, hits give low values
[45] = S. cerevisiae deletion strains, locus YHR082C, strain KSP1, hits give low values
[46] = S. cerevisiae deletion strains, locus YHR205W, strain SCH9, hits give low values
[47] = S. cerevisiae deletion strains, locus YIL147C, strain SLN1, hits give low values
[48] = S. cerevisiae deletion strains, locus YJL095W, strain BCK1, hits give low values
[49] = S. cerevisiae deletion strains, locus YJL128C, strain PBS2, hits give low values
[50] = S. cerevisiae deletion strains, locus YJL157C, strain FAR1, hits give low values
[51] = S. cerevisiae deletion strains, locus YJR016C, strain ILV3, hits give low values
[52] = S. cerevisiae deletion strains, locus YJR066W, strain TOR1 (second series), hits give low values
[53] = S. cerevisiae deletion strains, locus YJR066W, strain TOR1, hits give low values
[54] = S. cerevisiae deletion strains, locus YKL048C, strain ELM1, hits give low values
[55] = S. cerevisiae deletion strains, locus YKL067W, strain YNK1, hits give low values
[56] = S. cerevisiae deletion strains, locus YKL101W, strain HSL1, hits give low values
[57] = S. cerevisiae deletion strains, locus YKL193C, strain SDS22, hits give low values
[58] = S. cerevisiae deletion strains, locus YKL203C, strain TOR2, hits give low values
[59] = S. cerevisiae deletion strains, locus YLR113W, strain HOG1, hits give low values
[60] = S. cerevisiae deletion strains, locus YLR133W, strain CKI1, hits give low values
[61] = S. cerevisiae deletion strains, locus YLR403W, strain SFP1, hits give low values
[62] = S. cerevisiae deletion strains, locus YML070W, strain DAK1, hits give low values
[63] = S. cerevisiae deletion strains, locus YMR001C, strain CDC5, hits give low values
[64] = S. cerevisiae deletion strains, locus YMR205C, strain PFK2 (second series), hits give low values
[65] = S. cerevisiae deletion strains, locus YMR277W, strain FCP1, hits give low values
[66] = S. cerevisiae deletion strains, locus YNL006W, strain LST8, hits give low values
[67] = S. cerevisiae deletion strains, locus YNL020C, strain ARK1, hits give low values
[68] = S. cerevisiae deletion strains, locus YNL161W, strain CBK1, hits give low values
[69] = S. cerevisiae deletion strains, locus YNL183C, strain NPR1, hits give low values
[70] = S. cerevisiae deletion strains, locus YNL207W, strain RIO2, hits give low values
[71] = S. cerevisiae deletion strains, locus YNL222W, strain SSU72, hits give low values
[72] = S. cerevisiae deletion strains, locus YNL307C, strain MCK1 (second series), hits give low values
[73] = S. cerevisiae deletion strains, locus YOL078W, strain AVO1, hits give low values
[74] = S. cerevisiae deletion strains, locus YOL136C, strain PFK27, hits give low values
[75] = S. cerevisiae deletion strains, locus YOR061W, strain CKA2, hits give low values
[76] = S. cerevisiae deletion strains, locus YOR119C, strain RIO1, hits give low values
[77] = S. cerevisiae deletion strains, locus YOR231W, strain MKK1, hits give low values
[78] = S. cerevisiae deletion strains, locus YOR329C, strain SCD5, hits give low values
[79] = S. cerevisiae deletion strains, locus YPL031C, strain PHO85, hits give low values
[80] = S. cerevisiae deletion strains, locus YPL153C, strain RAD53, hits give low values
[81] = S. cerevisiae deletion strains, locus YPL204W, strain HRR25, hits give low values
[82] = S. cerevisiae deletion strains, locus YPL209C, strain IPL1, hits give low values
[83] = S. cerevisiae deletion strains, locus YPL256C, strain CLN2, hits give low values
[84] = S. cerevisiae deletion strains, locus YPR025C, strain CCL1, hits give low values
[85] = S. cerevisiae deletion strains, locus YPR106W, strain ISR1, hits give low values
[86] = S. cerevisiae deletion strains, locus YPR111W, strain DBF20, hits give low values
[87] = S. cerevisiae deletion strains, strain NNK1, hits give low values
[88] = S. cerevisiae deletion strains, strain TSCII, hits give low values

Measured: normalized growth

COc1ccc2c(c1)[C@@]13CCCC[C@H]1[C@@H](C2)NCC3
inactive: [1] 0.998 | [2] 0.997 | [3] 0.951 | [4] 1.02 | [5] 0.988 | [6] 0.992 | [7] 0.973 | [8] 0.996 | [9] 1.03 | [10] 1.01 | [11] 0.991 | [12] 1 | [13] 0.983 | [14] 1

OCC1NCC(O)C(O)C1O (stereo not drawn)
inactive: [15] 1.02 | [1] 1.02 | [2] 1.01 | [3] 1.04 | [4] 1.01 | [16] 1 | [6] 1.01 | [7] 1.01 | S. cerevisiae deletion strains, locus YNL128W, strain TEP1, hits give low values 1.02 | [17] 1.02 | [8] 1.02 | [9] 1.01 | [10] 0.998 | [12] 1

Cc1c(-c2ccnc(N)n2)nnn1-c1ccc(Cl)cc1Cl
inactive: [15] 1 | S. cerevisiae deletion strains, locus YBR229C, strain ROT2, hits give low values 0.974 | [18] 0.981 | S. cerevisiae deletion strains, locus YDR150W, strain NUM1, hits give low values 1.03 | S. cerevisiae deletion strains, locus YEL061C, strain CIN8, hits give low values 0.959 | [16] 0.985 | [19] 0.732 | S. cerevisiae deletion strains, locus YHR087W, strain rtc3, hits give low values 0.959 | S. cerevisiae deletion strains, locus YJL187C, strain SWE1, hits give low values 1.01 | S. cerevisiae deletion strains, locus YJR043C, strain POL32, hits give low values 1.01 | [5] 0.967 | S. cerevisiae deletion strains, locus YKL190W, strain CNB1, hits give low values 1.01 | S. cerevisiae deletion strains, locus YLR039C, strain RIC1, hits give low values 0.936 | S. cerevisiae deletion strains, locus YLR058C, strain SHM2 (second series), hits give low values 0.989 | S. cerevisiae deletion strains, locus YLR085C, strain ARP6, hits give low values 0.885 | S. cerevisiae deletion strains, locus YLR262C, strain YPT6, hits give low values 0.932 | S. cerevisiae deletion strains, locus YML094W, strain GIM5, hits give low values 0.988 | S. cerevisiae deletion strains, locus YMR219W, strain ESC1, hits give low values 1 | [6] 0.98 | [17] 0.991 | S. cerevisiae deletion strains, locus YNL298W, strain CLA4 (second series), hits give low values 0.973 | [11] 1.01 | S. cerevisiae deletion strains, locus YNR030W, strain Alg12, hits give low values 0.975 | S. cerevisiae deletion strains, locus YOL006C, strain TOP1, hits give low values 0.921 | [13] 1.08 | [14] 0.957 | S. cerevisiae deletion strains, locus YPR135W, strain CTF4, hits give low values 0.687 | S. cerevisiae strains, strain wild type, hits give low values 0.992

O=C1CSC(c2cccnc2)N1c1ccc(Cl)cc1Cl (stereo not drawn)
inactive: [20] 0.986 | [21] 0.996 | [22] 0.994 | [23] 0.99 | [24] 0.994 | [25] 0.992 | [26] 0.992 | [18] 1 | [27] 0.985 | [28] 0.993 | [29] 0.931 | [30] 0.997 | [31] 0.987 | [32] 0.989 | [33] 0.919 | [34] 0.823 | [35] 0.897 | [36] 1 | [37] 0.98 | [38] 0.99 | [39] 0.796 | [40] 0.993 | [41] 0.93 | [42] 0.902 | [43] 0.972 | [19] 0.958 | [44] 0.964 | [45] 0.932 | [46] 0.98 | [47] 0.998 | [48] 0.906 | [49] 0.993 | [50] 0.948 | [51] 0.993 | [52] 0.893 | [53] 0.837 | [54] 1.01 | [55] 0.944 | [56] 0.993 | [57] 0.989 | [58] 0.945 | [59] 0.913 | [60] 0.962 | [61] 0.937 | [62] 0.939 | [63] 0.991 | [64] 0.968 | [65] 0.992 | [66] 0.986 | [67] 0.974 | [68] 0.985 | [69] 0.912 | [70] 0.998 | [71] 0.99 | [72] 0.952 | [73] 0.994 | [74] 0.919 | [75] 0.939 | [76] 0.919 | [77] 0.937 | [78] 0.99 | [79] 0.928 | [80] 0.933 | [81] 0.92 | [82] 0.989 | [83] 0.88 | [84] 0.984 | [85] 1.01 | [86] 1 | [87] 0.998 | [88] 0.989

O=c1c(Cl)c(-n2cccn2)cnn1-c1ccc(Cl)cc1Cl
inactive: [20] 0.93 | [21] 0.948 | [22] 0.943 | [23] 0.949 | [24] 0.96 | [25] 0.95 | [26] 0.954 | [18] 0.985 | [27] 0.962 | [28] 0.95 | [29] 0.906 | [30] 0.93 | [31] 0.913 | [32] 0.974 | [33] 0.893 | [34] 0.722 | [35] 0.909 | [36] 0.955 | [37] 0.916 | [38] 0.953 | [39] 0.956 | [40] 0.965 | [41] 0.883 | [42] 0.902 | [43] 0.539 | [44] 0.768 | [45] 0.988 | [46] 1.02 | [47] 0.955 | [48] 0.823 | [49] 0.94 | [50] 0.864 | [51] 0.932 | [52] 0.726 | [53] 0.901 | [54] 0.979 | [55] 0.903 | [56] 0.951 | [57] 0.936 | [58] 0.909 | [60] 0.943 | [61] 0.92 | [62] 0.917 | [63] 0.917 | [64] 0.926 | [65] 0.941 | [66] 0.934 | [67] 0.914 | [68] 0.931 | [69] 0.857 | [70] 0.968 | [71] 0.949 | [72] 0.901 | [73] 0.928 | [74] 0.951 | [75] 0.93 | [76] 0.947 | [77] 0.842 | [78] 0.943 | [79] 0.862 | [80] 0.84 | [81] 0.903 | [82] 0.954 | [84] 0.947 | [85] 0.986 | [86] 0.981 | [87] 0.97 | [88] 0.908
active: [19] 0.71 | [59] 0.691 | [83] 0.831
